Among the data in the supplement of paper PMC10849652 are log2 fold change values, retold here.

About 7,900 targets were measured; listed, in parts, are those with a hit and a random draw of the rest. About 0.6% of all pairs of compound and target were hits.

UniProt O95628, sequence (O95628 whole entry, looked up): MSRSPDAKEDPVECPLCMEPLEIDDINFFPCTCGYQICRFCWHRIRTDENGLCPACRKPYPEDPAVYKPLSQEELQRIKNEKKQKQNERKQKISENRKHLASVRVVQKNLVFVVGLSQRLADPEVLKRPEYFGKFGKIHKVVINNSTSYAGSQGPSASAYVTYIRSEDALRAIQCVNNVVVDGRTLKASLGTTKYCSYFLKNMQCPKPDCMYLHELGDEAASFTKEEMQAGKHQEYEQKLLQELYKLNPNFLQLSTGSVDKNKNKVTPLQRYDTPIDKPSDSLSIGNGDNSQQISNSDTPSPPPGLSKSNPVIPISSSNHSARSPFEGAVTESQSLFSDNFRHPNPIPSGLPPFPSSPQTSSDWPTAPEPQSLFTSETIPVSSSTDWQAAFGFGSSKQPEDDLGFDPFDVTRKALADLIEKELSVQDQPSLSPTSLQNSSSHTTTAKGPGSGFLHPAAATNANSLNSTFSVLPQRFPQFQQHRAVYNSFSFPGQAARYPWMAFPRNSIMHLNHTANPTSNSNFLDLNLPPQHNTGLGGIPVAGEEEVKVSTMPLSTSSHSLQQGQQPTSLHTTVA
UniProt P51946, sequence (P51946 whole entry, looked up): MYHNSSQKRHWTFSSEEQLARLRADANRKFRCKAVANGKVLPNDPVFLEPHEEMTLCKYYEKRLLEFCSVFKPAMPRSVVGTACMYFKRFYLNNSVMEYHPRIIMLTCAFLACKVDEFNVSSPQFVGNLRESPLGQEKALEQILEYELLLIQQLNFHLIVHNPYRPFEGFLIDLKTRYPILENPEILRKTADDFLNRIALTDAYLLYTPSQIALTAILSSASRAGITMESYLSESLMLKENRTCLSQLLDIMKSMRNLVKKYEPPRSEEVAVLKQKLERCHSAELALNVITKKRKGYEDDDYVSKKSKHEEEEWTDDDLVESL
UniProt Q8N1A6, sequence (Q8N1A6 whole entry, looked up): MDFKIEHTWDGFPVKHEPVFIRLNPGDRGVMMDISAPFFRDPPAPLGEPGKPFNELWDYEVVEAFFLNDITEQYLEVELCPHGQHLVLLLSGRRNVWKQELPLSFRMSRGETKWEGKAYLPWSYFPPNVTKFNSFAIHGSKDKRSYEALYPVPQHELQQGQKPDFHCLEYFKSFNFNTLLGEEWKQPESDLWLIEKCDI
UniProt P55060, sequence (P55060 whole entry, looked up): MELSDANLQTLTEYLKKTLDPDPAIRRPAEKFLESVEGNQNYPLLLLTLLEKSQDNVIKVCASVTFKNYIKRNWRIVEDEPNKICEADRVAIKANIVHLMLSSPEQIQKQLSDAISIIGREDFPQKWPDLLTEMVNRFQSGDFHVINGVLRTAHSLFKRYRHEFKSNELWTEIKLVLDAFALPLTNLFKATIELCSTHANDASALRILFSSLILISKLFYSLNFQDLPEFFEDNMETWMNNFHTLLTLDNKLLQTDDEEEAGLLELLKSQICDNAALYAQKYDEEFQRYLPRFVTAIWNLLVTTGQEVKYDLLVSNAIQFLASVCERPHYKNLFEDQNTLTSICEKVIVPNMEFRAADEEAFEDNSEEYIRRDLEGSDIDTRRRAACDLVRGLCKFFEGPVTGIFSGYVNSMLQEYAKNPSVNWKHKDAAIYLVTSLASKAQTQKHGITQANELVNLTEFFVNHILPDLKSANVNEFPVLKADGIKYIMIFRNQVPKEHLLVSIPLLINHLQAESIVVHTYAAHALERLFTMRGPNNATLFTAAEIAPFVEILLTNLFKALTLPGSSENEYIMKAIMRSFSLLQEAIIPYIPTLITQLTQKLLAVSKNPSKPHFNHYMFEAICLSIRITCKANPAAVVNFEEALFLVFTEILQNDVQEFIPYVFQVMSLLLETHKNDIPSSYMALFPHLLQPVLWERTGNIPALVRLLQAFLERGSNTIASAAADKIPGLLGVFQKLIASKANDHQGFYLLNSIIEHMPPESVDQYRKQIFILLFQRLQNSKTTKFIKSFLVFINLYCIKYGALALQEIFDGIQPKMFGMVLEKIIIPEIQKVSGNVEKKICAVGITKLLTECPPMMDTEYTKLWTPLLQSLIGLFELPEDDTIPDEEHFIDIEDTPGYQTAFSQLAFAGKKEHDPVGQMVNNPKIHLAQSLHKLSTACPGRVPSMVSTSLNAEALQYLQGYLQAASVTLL
UniProt P00915, sequence (P00915 whole entry, looked up): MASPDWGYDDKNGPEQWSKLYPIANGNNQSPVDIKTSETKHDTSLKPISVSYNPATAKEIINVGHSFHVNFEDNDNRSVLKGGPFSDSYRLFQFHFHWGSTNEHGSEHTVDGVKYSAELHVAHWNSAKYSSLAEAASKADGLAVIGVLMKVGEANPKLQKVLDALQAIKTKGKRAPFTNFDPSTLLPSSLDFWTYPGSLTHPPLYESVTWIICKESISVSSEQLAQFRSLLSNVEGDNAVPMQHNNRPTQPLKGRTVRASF
UniProt Q92851, sequence (Q92851 whole entry, looked up): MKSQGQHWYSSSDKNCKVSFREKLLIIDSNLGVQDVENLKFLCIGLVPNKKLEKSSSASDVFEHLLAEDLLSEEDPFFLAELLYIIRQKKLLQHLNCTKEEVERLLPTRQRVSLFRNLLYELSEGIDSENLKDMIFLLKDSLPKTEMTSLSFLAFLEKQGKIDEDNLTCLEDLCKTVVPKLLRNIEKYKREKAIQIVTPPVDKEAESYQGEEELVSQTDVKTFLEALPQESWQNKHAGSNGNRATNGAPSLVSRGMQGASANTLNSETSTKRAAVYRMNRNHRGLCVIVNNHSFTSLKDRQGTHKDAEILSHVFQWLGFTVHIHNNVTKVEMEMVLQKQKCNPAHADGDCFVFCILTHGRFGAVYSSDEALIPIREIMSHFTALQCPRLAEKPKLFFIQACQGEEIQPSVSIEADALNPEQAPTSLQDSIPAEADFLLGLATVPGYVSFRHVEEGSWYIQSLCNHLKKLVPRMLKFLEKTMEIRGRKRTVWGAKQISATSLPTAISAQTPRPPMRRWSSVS
UniProt P14854, sequence (P14854 whole entry, looked up): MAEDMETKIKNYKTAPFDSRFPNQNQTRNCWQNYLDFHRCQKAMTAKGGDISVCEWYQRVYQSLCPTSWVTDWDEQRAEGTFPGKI
UniProt Q00536, sequence (Q00536 whole entry, looked up): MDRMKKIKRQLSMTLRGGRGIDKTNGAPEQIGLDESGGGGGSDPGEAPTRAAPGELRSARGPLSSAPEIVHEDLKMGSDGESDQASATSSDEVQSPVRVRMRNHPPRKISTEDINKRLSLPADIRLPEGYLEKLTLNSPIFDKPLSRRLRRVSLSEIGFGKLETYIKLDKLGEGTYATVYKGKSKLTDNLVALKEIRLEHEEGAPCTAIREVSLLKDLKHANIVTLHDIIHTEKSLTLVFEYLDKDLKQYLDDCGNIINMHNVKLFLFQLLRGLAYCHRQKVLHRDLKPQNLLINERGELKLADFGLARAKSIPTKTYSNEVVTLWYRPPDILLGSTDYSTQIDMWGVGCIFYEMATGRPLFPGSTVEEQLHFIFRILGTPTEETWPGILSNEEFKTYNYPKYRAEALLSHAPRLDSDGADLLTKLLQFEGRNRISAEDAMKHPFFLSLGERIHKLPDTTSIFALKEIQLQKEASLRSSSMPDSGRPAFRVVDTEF
UniProt P46109, sequence (P46109 whole entry, looked up): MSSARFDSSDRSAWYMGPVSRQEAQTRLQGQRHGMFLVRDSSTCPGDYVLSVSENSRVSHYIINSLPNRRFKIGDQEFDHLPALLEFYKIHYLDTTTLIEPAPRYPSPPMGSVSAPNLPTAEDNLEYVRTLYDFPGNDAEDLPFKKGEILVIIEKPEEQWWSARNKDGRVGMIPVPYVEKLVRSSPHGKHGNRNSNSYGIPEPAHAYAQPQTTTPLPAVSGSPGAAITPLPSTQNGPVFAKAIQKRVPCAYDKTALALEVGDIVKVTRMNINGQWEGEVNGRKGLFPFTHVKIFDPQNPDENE
UniProt A6NHX0, sequence (A6NHX0 whole entry, looked up): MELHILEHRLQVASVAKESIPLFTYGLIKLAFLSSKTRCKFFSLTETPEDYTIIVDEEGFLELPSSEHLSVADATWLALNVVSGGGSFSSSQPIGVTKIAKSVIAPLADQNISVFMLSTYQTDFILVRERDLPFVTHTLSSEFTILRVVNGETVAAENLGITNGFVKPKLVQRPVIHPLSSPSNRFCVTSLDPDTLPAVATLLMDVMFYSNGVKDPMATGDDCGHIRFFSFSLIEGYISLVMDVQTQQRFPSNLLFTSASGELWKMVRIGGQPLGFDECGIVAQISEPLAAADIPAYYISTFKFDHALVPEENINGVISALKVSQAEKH
UniProt P42574, sequence (P42574 whole entry, looked up): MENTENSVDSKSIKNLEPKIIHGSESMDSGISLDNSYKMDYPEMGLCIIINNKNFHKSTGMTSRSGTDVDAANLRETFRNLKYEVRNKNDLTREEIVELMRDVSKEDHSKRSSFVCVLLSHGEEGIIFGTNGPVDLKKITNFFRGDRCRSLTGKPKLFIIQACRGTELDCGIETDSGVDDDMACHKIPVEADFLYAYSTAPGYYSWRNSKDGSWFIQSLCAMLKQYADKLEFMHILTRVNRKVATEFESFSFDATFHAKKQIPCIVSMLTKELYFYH
UniProt Q96CF2, sequence (Q96CF2 whole entry, looked up): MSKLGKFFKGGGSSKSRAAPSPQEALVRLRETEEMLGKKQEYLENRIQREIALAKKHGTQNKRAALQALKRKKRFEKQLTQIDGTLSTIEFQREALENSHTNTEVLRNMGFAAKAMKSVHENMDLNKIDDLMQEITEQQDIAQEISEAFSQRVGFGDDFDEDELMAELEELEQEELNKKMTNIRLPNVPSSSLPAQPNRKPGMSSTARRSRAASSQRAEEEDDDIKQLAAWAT
UniProt Q9P031, sequence (Q9P031 whole entry, looked up): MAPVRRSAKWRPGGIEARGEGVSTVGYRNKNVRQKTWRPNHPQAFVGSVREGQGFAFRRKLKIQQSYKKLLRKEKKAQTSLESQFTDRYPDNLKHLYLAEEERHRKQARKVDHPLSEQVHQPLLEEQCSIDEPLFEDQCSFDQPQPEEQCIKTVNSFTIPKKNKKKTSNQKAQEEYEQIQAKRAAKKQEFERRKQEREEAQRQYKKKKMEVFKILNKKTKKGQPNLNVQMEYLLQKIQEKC

Compound in the first test: C1=CC=C(C=C1)[C@H](COC2=CC3=C(C=C2)NC(=O)N3)NC(=O)C4=CC=CN(C4=O)CC5=CC(=C(C=C5)F)F
Description: log2 fold change, soluble protein after heating vs DMSO (PISA); higher = thermal stabilisation; K562 cells, 10 uM, 30 min; active = over 0.2 and 3.5 SD of the protein, either way, in both replicates (recomputed). The method in brief:
(§1)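 K562 cells at 2×10^6 cells/mL were treated for 30 min with 10 μM compound, and aliquots were heated for 3 min over 48°C-58°C before pooling. Extraction used PBS with 0.5% NP-40 at 4°C, and soluble protein was the supernatant after 21,000xg for 90 min, measured by TMTpro 16plex LC-MS/MS with channel sums equalised. Thermal stability values, relative to control samples and from duplicates, are log2 fold changes.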
Regarding CCDC82 (UniProt Q8N4S0), the log2 fold change was -0.018 (inactive).
Same read-out and setting: as for CCDC59 (UniProt Q9P031), the figure is 0.012 (inactive).
COASY isoform 2 (UniProt Q13057): the log2 fold change is -0.03 (inactive).
For CS (UniProt F8VU34), the log2 fold change was -0.03 (inactive).
Consider CDC42EP1 (UniProt Q00587), for which the log2 fold change was -0.067 (inactive).
In the case of C4orf33 (UniProt Q8N1A6), the log2 fold change is -0.041 (inactive).
In the case of CLN3 (UniProt Q13286), the log2 fold change was 0.005 (inactive).
As to CNOT4 isoform 6 (UniProt O95628), the log2 fold change is -0.019 (inactive).
Take CDK16 isoform 2 (UniProt Q00536): the log2 fold change was -0.009 (inactive).
As for CASTOR2 (UniProt A6NHX0), the log2 fold change is 0.056 (inactive).
Consider CD81 (UniProt P60033), for which the log2 fold change was -0.083 (inactive).
The same measure, in the same setting: for COX6B1 (UniProt P14854) the value was 0.007 (inactive).
For the target CLN8 (UniProt Q9UBY8), the log2 fold change was 0.121 (inactive).
Same read-out and setting: for COMT (UniProt P21964) the value was 0.024 (inactive); for CSE1L (UniProt P55060), -0.024 (inactive).
In the case of CSTF3 (UniProt Q12996), the log2 fold change was -0.005 (inactive).
Consider CSNK1A1 isoform 3 (UniProt P48729), for which the log2 fold change is -0.061 (inactive).
For the target CDC37L1 (UniProt Q7L3B6), the log2 fold change was -0.009 (inactive).
For the target CASP7 isoform 3 (UniProt P55210), the log2 fold change was 0.12 (inactive).
For the target CDK9 isoform 2 (UniProt P50750), the log2 fold change is -0.007 (inactive).
On to CTBS (UniProt Q01459), for which the log2 fold change is 0.082 (inactive).
As to CAD (UniProt P27708), the log2 fold change is -0.115 (inactive).
In the case of C4A (UniProt P0C0L4), the log2 fold change is -0.158 (inactive).
The same measure, in the same setting: as for COQ9 (UniProt O75208), the figure is -0.068 (inactive).
CD53 (UniProt P19397): the log2 fold change is -0.05 (inactive).
For the target CD68 (UniProt P34810), the log2 fold change was 0.021 (inactive).
Take CCNH (UniProt P51946): the log2 fold change was 0.02 (inactive).
Take CNOT2 (UniProt Q9NZN8): the log2 fold change was 0.024 (inactive).
For CHMP4C (UniProt Q96CF2), the log2 fold change was -0.002 (inactive).
As to CASP10 isoform 4 (UniProt Q92851), the log2 fold change is 0.064 (inactive).
CA1 (UniProt P00915): the log2 fold change was -0.007 (inactive).
For CASP3 (UniProt P42574), the log2 fold change is 0.018 (inactive).
Turning to CRKL (UniProt P46109), the log2 fold change was 0.01 (inactive).
As to CPSF3 (UniProt Q9UKF6), the log2 fold change is -0.016 (inactive).

Compound in the next test: CC1=C(SC2=C1C(=N[C@H](C3=NN=C(N32)C)CC(=O)N)C4=CC=C(C=C4)Cl)C
Described as above. The method in brief: as §1
With CCDC82 (UniProt Q8N4S0), the log2 fold change is 0.056 (inactive).
As to CCDC59 (UniProt Q9P031), the log2 fold change is -0.177 (inactive).
Take COASY isoform 2 (UniProt Q13057): the log2 fold change is 0.054 (inactive).
As to CDC42EP1 (UniProt Q00587), the log2 fold change is 0.107 (inactive).
For C4orf33 (UniProt Q8N1A6), the log2 fold change is 0.176 (inactive).
For the target CLN3 (UniProt Q13286), the log2 fold change is -0.032 (inactive).
In the case of CNOT4 isoform 6 (UniProt O95628), the log2 fold change is 0.012 (inactive).
As to CDK16 isoform 2 (UniProt Q00536), the log2 fold change was 0.026 (inactive).
Regarding CASTOR2 (UniProt A6NHX0), the log2 fold change is 0.078 (inactive).
As to CD81 (UniProt P60033), the log2 fold change is -0.013 (inactive).
For COX6B1 (UniProt P14854), the log2 fold change is 0.141 (inactive).
In the case of CLN8 (UniProt Q9UBY8), the log2 fold change was 0.042 (inactive).
Take COMT (UniProt P21964): the log2 fold change was 0.142 (inactive).
As to CSE1L (UniProt P55060), the log2 fold change is 0.063 (inactive).
As to CSTF3 (UniProt Q12996), the log2 fold change was 0.064 (inactive).
Take CDC37L1 (UniProt Q7L3B6): the log2 fold change was 0.026 (inactive).
Same read-out and setting: for CDK9 isoform 2 (UniProt P50750) the value was -0.03 (inactive).
As for CTBS (UniProt Q01459), the log2 fold change was -0.002 (inactive).
As for CAD (UniProt P27708), the log2 fold change is 0.048 (inactive).
Regarding C4A (UniProt P0C0L4), the log2 fold change was -0.067 (inactive).
With COQ9 (UniProt O75208), the log2 fold change was -0.025 (inactive).
Still for that read-out and setting: as for CD53 (UniProt P19397), the figure is 0.142 (inactive); as for CCNH (UniProt P51946), -0.035 (inactive); as for CNOT2 (UniProt Q9NZN8), -0.014 (inactive).
For CHMP4C (UniProt Q96CF2), the log2 fold change was 0.169 (inactive).
As for CASP10 isoform 4 (UniProt Q92851), the log2 fold change is 0.189 (inactive).
On to CA1 (UniProt P00915), for which the log2 fold change was 0.039 (inactive).
Regarding CASP3 (UniProt P42574), the log2 fold change is 0.004 (inactive).
CRKL (UniProt P46109): the log2 fold change is 0.041 (inactive).
Same read-out and setting: as for CPSF3 (UniProt Q9UKF6), the figure is 0.024 (inactive).

Compound in another test: CC1=C2C(=CC=C1)N=C(N(C2=O)C3=CC=CC=C3C)CN4C=NC5=C(N=CN=C54)N
The description is as above. The method in brief: as §1
In the case of CCDC82 (UniProt Q8N4S0), the log2 fold change was 0.033 (inactive).
As for CCDC59 (UniProt Q9P031), the log2 fold change is -0.214 (inactive).
Regarding COASY isoform 2 (UniProt Q13057), the log2 fold change was 0.053 (inactive).
Take CDC42EP1 (UniProt Q00587): the log2 fold change was 0.041 (inactive).
Take C4orf33 (UniProt Q8N1A6): the log2 fold change is 0.066 (inactive).
Regarding CLN3 (UniProt Q13286), the log2 fold change was -0.315 (inactive).
Same read-out and setting: for CNOT4 isoform 6 (UniProt O95628) the value was 0.068 (inactive).
With CDK16 isoform 2 (UniProt Q00536), the log2 fold change is 0.043 (inactive).
The same measure, in the same setting: as for CASTOR2 (UniProt A6NHX0), the figure is 0.039 (inactive); as for CD81 (UniProt P60033), -0.035 (inactive).
COX6B1 (UniProt P14854): the log2 fold change was 0.003 (inactive).
For CLN8 (UniProt Q9UBY8), the log2 fold change is -0.067 (inactive).
Turning to COMT (UniProt P21964), the log2 fold change was 0.09 (inactive).
In the case of CSE1L (UniProt P55060), the log2 fold change is 0.033 (inactive).
Regarding CSTF3 (UniProt Q12996), the log2 fold change is -0.007 (inactive).
Regarding CDC37L1 (UniProt Q7L3B6), the log2 fold change is 0.087 (inactive).
On to CDK9 isoform 2 (UniProt P50750), for which the log2 fold change was 0 (inactive).
For the target CTBS (UniProt Q01459), the log2 fold change was 0.014 (inactive).
Consider CAD (UniProt P27708), for which the log2 fold change was -0.019 (inactive).
Take C4A (UniProt P0C0L4): the log2 fold change was 0.127 (inactive).
For the target COQ9 (UniProt O75208), the log2 fold change is 0.053 (inactive).
For CD53 (UniProt P19397), the log2 fold change was 0.106 (inactive).
For CCNH (UniProt P51946), the log2 fold change was 0.032 (inactive).
With CNOT2 (UniProt Q9NZN8), the log2 fold change was 0.056 (inactive).
On to CHMP4C (UniProt Q96CF2), for which the log2 fold change is 0.045 (inactive).
Turning to CASP10 isoform 4 (UniProt Q92851), the log2 fold change is 0.114 (inactive).
CA1 (UniProt P00915): the log2 fold change is 0.019 (inactive).
As to CASP3 (UniProt P42574), the log2 fold change was -0.005 (inactive).
For CRKL (UniProt P46109), the log2 fold change was 0.032 (inactive).
Turning to CPSF3 (UniProt Q9UKF6), the log2 fold change is 0.036 (inactive).
